Screens from PubChem BioAssay.
Only some compounds are listed: those with a hit (about 5.3% of all), similar ones and a draw of the others.
TDP1 inh: inhibitors of human tyrosyl-DNA phosphodiesterase TDP1; Q9NUW8; recombinant TDP1, AlphaScreen DNA substrate cleavage; Potency, µM (highest dose often 130 µM), actives largely listed as inhibitors; 0.28% of 350,000 active; AID 485290; note: nearly all actives have a fitted effect of over 40% in size
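AlphaScreen read-out: signal falls as enzyme removes the 3' tyrosine-FITC from a 5'-biotinylated DNA oligo (15 nM, 5 min, RT). Enzyme was E. coli-made recombinant Tdp1 at 1 nM, exposed to compound for 15 min beforehand; beads 10 ug/ml, 10 min.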
JMJD2A Tudor: inhibitors of human JMJD2A Tudor domain. O75164. AlphaScreen JMJD2A-Tudor / H3K4me3 peptide binding. Potency, µM (highest dose often 114 µM), usual class: inhibitors. 4.4% of 390,000 active. AID 504339; note: nearly all actives have a fitted effect of over 50% in size
HP1b chromo inh: HP1-beta chromodomain-methylated histone interaction inhibition. P83916. AlphaScreen HP1-beta / biotin-H3K9me3 peptide binding. Potency, µM (top dose mostly 114 µM), actives largely listed as inhibitors. 0.56% of 390,000 active. AID 540317; note: nearly all actives have a fitted effect of over 70% in size
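HP1-beta protein (50 nM final) preincubated 30 min at room temperature with biotinylated H3(1-18)K9me3 peptide (50 nM) in PBS pH 7.4, 0.01% Tween-20, then compound added for 30 min. AlphaScreen streptavidin donor/nickel chelate acceptor beads (10 ug/mL final), 30 min dark, luminescence read.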
CtBP-E1A inh: inhibitors of CtBP/E1A interaction. AlphaScreen GST-E1A/His-CtBP binding, 1536-well; hits give low values. activity change, % (test concentration not listed). 0.49% of 340,000 active. AID 651724; in the data active = activity change below about -65%; inconclusive = mostly about -30% to -63%
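AlphaScreen with 125 nM GST-E1A and 125 nM His-CtBP (5X stocks) in Tris pH 8.0, 300 mM NaCl, BSA, Tween 20, TCEP. Compounds preincubated 2 h at 37 deg C, then glutathione donor/nickel acceptor beads added for 1 h at 37 deg C in dark.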
BAZ2B block: blocks human BAZ2B. Q9UIF8. AlphaScreen BAZ2B-H3K14Ac peptide displacement. Potency, µM (top dose mostly 114 µM), most hits filed as inhibitors. 4.4% of 360,000 active; note: nearly all actives have a fitted effect of over 60% in size
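In this displacement format the biotinylated H3(5-23) peptide acetylated at Lys14 serves as ligand at 50 nM, with BAZ2B at 50 nM in PBS pH 7.4 containing 0.01% Tween-20. Donor and acceptor beads are 10 ug/mL final.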
Six1-Eya2 blk: Six1/Eya2 interaction inhibition; Q15475+O00167; AlphaScreen GST-Six1/His-Eya2 binding, biochemical; hits give low values; activity change, % (no concentration beside the values); 0.56% of 360,000 active; AID 651725; in the data active = activity change below about -65%; inconclusive = mostly about -30% to -63%
Target sequence (O00167 whole entry, looked up): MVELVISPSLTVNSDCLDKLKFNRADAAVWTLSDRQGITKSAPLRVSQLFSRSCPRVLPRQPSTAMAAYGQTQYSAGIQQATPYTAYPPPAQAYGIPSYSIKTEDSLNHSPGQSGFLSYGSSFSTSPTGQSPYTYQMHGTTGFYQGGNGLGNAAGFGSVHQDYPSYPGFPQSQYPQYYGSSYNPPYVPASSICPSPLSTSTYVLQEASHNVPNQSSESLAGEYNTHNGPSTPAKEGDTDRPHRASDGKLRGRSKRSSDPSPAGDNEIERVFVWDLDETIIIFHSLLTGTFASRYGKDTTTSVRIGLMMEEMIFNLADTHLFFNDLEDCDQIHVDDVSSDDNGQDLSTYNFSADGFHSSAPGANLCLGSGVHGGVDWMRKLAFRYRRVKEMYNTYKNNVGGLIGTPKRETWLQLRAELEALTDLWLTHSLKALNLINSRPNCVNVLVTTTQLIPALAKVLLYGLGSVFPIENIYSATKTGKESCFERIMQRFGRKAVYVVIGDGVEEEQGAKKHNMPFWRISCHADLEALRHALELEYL
Target sequence (Q15475 whole entry, looked up): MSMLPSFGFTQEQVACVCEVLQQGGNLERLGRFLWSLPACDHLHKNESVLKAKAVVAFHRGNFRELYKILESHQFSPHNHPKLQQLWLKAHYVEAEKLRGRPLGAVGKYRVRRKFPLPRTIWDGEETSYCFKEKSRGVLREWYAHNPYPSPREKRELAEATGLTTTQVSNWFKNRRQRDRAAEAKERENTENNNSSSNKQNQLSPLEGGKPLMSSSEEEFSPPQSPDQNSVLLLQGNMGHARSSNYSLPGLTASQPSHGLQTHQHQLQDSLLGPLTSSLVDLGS
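Homogeneous AlphaScreen proximity assay pairing GST-Six1 with His-tagged Eya2 (added as 5X mix: 250 nM and 500 nM) in 50 mM Tris pH 8.0, 300 mM NaCl, 1 mM TCEP. Glutathione donor and nickel acceptor beads; 1 h, 37 °C, dark.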
Hits are given with their value; n = inactive; u = inconclusive; x = no result given; [ ] = dose if it differs, or a comment. Unless noted, calls come from the whole dose curve; as a rule, active = well fitted inhibition curve with a large enough effect; inconclusive = small, poorly fitted or top-dose-only effect; inactive = no such curve, though single readings can be large or run the other way.

SMILES	TDP1 inh	JMJD2A Tudor	HP1b chromo inh	CtBP-E1A inh	BAZ2B block	Six1-Eya2 blk
CC1=NN(c2ccccc2)C(=O)/C1=C\c1ccc(Br)s1	n	10µM	u	x	11µM	n
O=C1C=CC(=O)N1N(c1ccccc1)c1ccccc1	n	18µM	u	n	32µM	n
Cc1cc([N+](=O)[O-])cc(/C=N\NC(=O)C2COc3ccccc3O2)c1O (stereo not drawn)	n	50.1µM	n	-71.8	28.2µM	-86.9
Oc1c(Br)cc(/C=N/n2c(-c3ccccc3)n[nH]c2=S)c(O)c1Br	n	3.98µM	n	x	n	u
CCCCOC(=O)C(C)Nc1n[nH]c(=O)[nH]c1=O (stereo not drawn)	n	n	n	n	n	n
CC(=O)Nc1ccc(-n2cc(-c3ccccc3)[nH]c2=S)cc1	n	0.89µM	u	x	u	n
Cc1cccc(NC(=O)CSc2nc3c(oc4ccccc43)c(=O)n2-c2ccccc2)c1C	n	n	n	x	n	x
O=C(CC1C(=O)NCCN1CC1CCCCC1)NCc1ccc(F)cc1F (stereo not drawn)	n	n	n	n	n	n
Cc1cccc(-c2noc(-c3ccc(NCc4ccccc4)c([N+](=O)[O-])c3)n2)c1	n	n	n	x	n	x
CN(C)c1ccc(-c2sc(Nc3ccccc3)n[n+]2-c2ccc(F)cc2)cc1	x	u	n	n	n	n
O=C1S/C(=C\C=C\c2ccco2)C(=O)N1c1ccc(O)cc1	n	u	u	n	45µM	n
Fc1cccc(-c2nc(-c3ccncc3)no2)c1	n	n	n	x	n	x
CCCC(=O)NC(c1ccc(N(C)C)cc1)c1c(O)ccc2ccccc12 (stereo not drawn)	n	31.6µM	50.1µM	n	17.8µM	n
O=C(c1ccccc1)N1CCN(c2ccc(NCc3ccc4c(c3)OCO4)cc2)CC1	n	50µM	45µM	u	35µM	n
CCN(CC)S(=O)(=O)c1ccc(/C=C/C(=O)OCC(=O)NCc2cccs2)cc1	n	n	n	x	n	n
CCc1ccccc1OCCCCN1CCCC1	n	7.94µM	n	n	u	n
Cc1ccc(C(C#N)c2ccc3c(C(F)(F)F)cc(C(F)(F)F)nc3n2)cc1 (stereo not drawn)	n	5.6µM	14µM	u	8.9µM	u
C[C@H](N)CCCC(C)(C)O	n	x	x	x	x	x
CCN(CC)c1ccc(NC(=O)COC(=O)CCC(=O)c2cccs2)cc1	n	u	u	x	45µM	n
CN=C1N[C@H](c2ccccc2)N(c2ccccc2)S1	n	25.1µM	u	x	x	x
O=C1C(N2CCOCC2)=C(n2nnc3ccccc32)C(=O)c2ccccc21	n	n[11.4 µM]	u	n	10µM	n
O=c1cc2ncc(-n3cc([N+](=O)[O-])cn3)cn2[nH]1	8.9µM	n	n	x	n	n
O=C(/C=C/c1ccccc1)OCCCCN=C1NS(=O)(=O)c2ccccc21	n	28µM	n	n	n	n
Nc1nc(CSCCO)nc(Nc2ccc(F)cc2)n1	n	n	n	n	n	n
COC(=O)C1=C(O)/C(=C\c2ccc(CNC(=O)C(=O)Nc3ccc(C)c(C)c3)o2)N=C1C	n	n	n	n	n	n
SMILES	TDP1 inh	JMJD2A Tudor	HP1b chromo inh	CtBP-E1A inh	BAZ2B block	Six1-Eya2 blk
S=C1NC2(CCCCC2)NN1c1ccccc1	n	n	n	n	79µM	n
COc1cc(CNCCc2c[nH]c3ccccc23)ccc1OCc1ccc(F)cc1	n	u	u	n	50.1µM	u
c1ccc(CNC2=NCCCC2)cc1	n	u	u	n	u	n
O=C1C(=Cc2ccco2)CCC1=Cc1ccco1	x	3.16µM	3.55µM	n	x	-83.0
COc1cc(/C=N/n2c(-c3ccccc3)n[nH]c2=S)cc(OC)c1O	n	3.16µM	n	n	n	n
COc1ccc(-c2nn3c(=O)cc(CN4CCN(C(=O)c5ccc(C(C)(C)C)cc5)CC4)nc3s2)cc1	n	n	n	x	n	x
